From PubChem BioAssay (Tox21)
Results filed as inconclusive are left out. Calls of active or inactive are those of the source. Unless noted, the call rests on the fitted dose curve; in most records, active means well fitted curve in the direction sought with a large enough effect in the repeat runs; inconclusive means weak or mixed curves; inactive means no such curve, though single readings can be large; an effect the other way counts as inactive or inconclusive.

What was measured:
[1] = target: Progesterone receptor (Homo sapiens) (UniProt P06401); assay: qHTS assay to identify small molecule antagonists of the progesterone receptor (PR) signaling pathway (AID 1346795; active means well fitted inhibition curve with a large enough effect in the signal ratio in the repeat runs, not every such curve was filed as active; the % refers to the signal ratio)
Outline: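 Read-out is fluorescence from the LiveBLAzer B/G FRET substrate, cleaved by a UAS-controlled beta-lactamase in PR-UAS-bla HEK293T cells after 16 hr exposure to compound plus 1 nM promegestone (final), followed by 2 hr at room temperature.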

[2] = qHTS assay to identify small molecule antagonists of the progesterone receptor (PR) signaling pathway - cell viability counter screen (AID 1346798);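 further: HEK293T PR-UAS-bla cells stimulated with the agonist R5020; series mostly up to about 92 µM; nearly all actives have a fitted effect of over 50% in size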
Outline: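 HEK293T PR-UAS-bla, 2% charcoal-stripped FBS; 4 hr pre-plate; cpd + R5020, 16 h 37C; LiveBLAzer read first; then CellTiter-Glo 30 min RT, luminescence.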

[3] = qHTS assay to identify small molecule agonists of the progesterone receptor (PR) signaling pathway - cell viability counter screen (AID 1346799; calls by dose curve; further: nearly all actives have a fitted effect of over 45% in size; further: potency means the concentration at half of the fitted maximal effect)
Outline: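 Luminescence from CellTiter-Glo, added after the beta-lactamase FRET read in the same wells, gave cytotoxicity in PR-UAS-bla HEK293T cells treated with compounds for 16 hr at 37C.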

[4] = qHTS assay to identify small molecule antagonists of the TGF-beta/Smad signaling pathway - cell viability counter screen (AID 1346824); further: nearly all actives have a fitted effect of over 50% in size
Outline: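 Cytotoxicity counter-screen run in the same wells as the beta-lactamase Smad reporter read: CellTiter-Glo luminescence after 30 min at room temperature. HEK 293T SBE-bla cells had 5 hr compound exposure at 37 C with TGF-beta1 (0.25 ng/mL stock).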

[5] = qHTS assay to identify small molecule agonists of the TGF-beta/Smad signaling pathway - cell viability counter screen (AID 1346829); further: top concentration of the series differs between compounds; nearly all actives have a fitted effect of over 45% in size
Outline: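 Here the cytotoxicity of library compounds is measured in SBE-bla HEK 293T cells treated for 5 hr, using CellTiter-Glo added to wells already read for the beta-lactamase reporter.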

[6] = qHTS assay to identify small molecule agonists of the TGF-beta/Smad signaling pathway (AID 1346859; active means well fitted activation curve with a large enough effect in the signal ratio in the repeat runs, not every such curve was filed as active; the % refers to the signal ratio; further: series mostly up to about 77 µM)
Outline: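 SBE-bla HEK 293T, 4,000 cells/well, plated o/n; cpd in DMSO, 5 hr, 37 C/5% CO2; B/G FRET substrate 2 hr RT; ex 405, em 460/530 nm.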

[7] = target: Thyrotropin-releasing hormone receptor (Homo sapiens) (UniProt P34981); assay: qHTS assay to identify small molecule antagonists of the thyrotropin-releasing hormone receptor (TRHR) signaling pathway (AID 1346877; active means well fitted inhibition curve with a large enough effect in the repeat runs, not every such curve was filed as active; further: series mostly up to about 51 µM)
Outline: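 TRHR-expressing HEK293 cells were seeded, cultured 18 h at 37 °C, then loaded with calcium dye for 2 h. Compounds were pre-incubated 5 min at room temperature before 1 nM TRH (final) was added, and kinetic fluorescence was recorded for 3 min.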

[8] = target: Thyrotropin-releasing hormone receptor (Homo sapiens) (UniProt P34981); assay: qHTS assay to identify small molecule agonists of the thyrotropin-releasing hormone receptor (TRHR) signaling pathway (AID 1346891; calls by dose curve; further: series mostly up to about 58 µM)
Outline: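 Intracellular calcium rise, read as fluorescence every second for 3 min, served as the agonist signal in dye-loaded HEK293 cells expressing TRHR; each compound ran at 15 concentrations in triplicate.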

[9] = Human pregnane X receptor (PXR) small molecule agonists, qHTS cell viability counter screen (AID 1346977); further: nearly all actives have a fitted effect of over 50% in size
Outline: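 PXR-Luc HepG2, 2,000 cells/well, 5% charcoal-stripped FBS; 5hr settle; cpd 24hr, 37C/5% CO2; CellTiter-Fluor at 23hr, read 1hr later (fluorescence).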

[10] = Caspase-3/7 induction in HepG2 cells by small molecules, qHTS assay (AID 1346978); further: nearly all actives have a fitted effect of over 15% in size
Outline: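 Caspase-3/7 induction was measured by Caspase-Glo 3/7 luminescence (30 min, room temperature) after a 17 hr compound exposure of wild-type HepG2 cells seeded at 2,000 per well and pre-incubated 5 hr.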

[11] = Caspase-3/7 induction in CHO-K1 cells by small molecules, qHTS cell viability counter screen (AID 1346979); further: nearly all actives have a fitted effect of over 35% in size; further: potency means the concentration at half of the fitted maximal effect
Outline: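 Cells (CHO-K1, wild type) are plated at 1,500 per well and incubated 5hr. Test compounds in DMSO are then pinned in, followed by 16hr at 37C and 5% CO2. Viability is read by CellTiter-Fluor fluorescence after 1hr.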

[12] = Caspase-3/7 induction in CHO-K1 cells by small molecules, qHTS assay (AID 1346980); further: nearly all actives have a fitted effect of over 15% in size
Outline: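 Luminescent Caspase-Glo 3/7 read (30min, room temperature) quantified apoptosis induction. Cells were wild-type CHO-K1, treated with compound for 17hr at 37 C and 5% CO2.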

[13] = Caspase-3/7 induction in HepG2 cells by small molecules, qHTS cell viability counter screen (AID 1346981); further: series mostly up to about 92 µM; nearly all actives have a fitted effect of over 30% in size
Outline: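 Wild-type HepG2 cells (2,000/well) were allowed to settle for 5 hr at 37 C, 5% CO2, then dosed with compounds in DMSO by pin transfer. After 16 hr at 37 C, CellTiter-Fluor was added and fluorescence read 1 hr later.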

[14] = target: Nuclear receptor subfamily 1 group I member 2 (Homo sapiens) (UniProt O75469); assay: Human pregnane X receptor (PXR) small molecule agonists, qHTS assay (AID 1346982); further: nearly all actives have a fitted effect of over 35% in size; further: potency means the concentration at half of the fitted maximal effect
Outline: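 PXR-Luc HepG2 cells (CYP3A4 promoter-driven luciferase) were seeded in medium with 5% charcoal-stripped FBS, left 5 hr at 37 C, then exposed to compounds in DMSO for 24 hr. Luminescence was read after ONE-Glo addition.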

[15] = target: Cytochrome P450 2D6 (Homo sapiens) (UniProt P10635); assay: Cytochrome P450 Family 2 Subfamily D Member 6 (CYP2D6) small molecule antagonists: luciferase reporter qHTS assay (AID 1671196); further: nearly all actives have a fitted effect of over 50% in size; further: potency means the concentration at half of the fitted maximal effect
Outline: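 CYP2D6 enzyme–substrate mix was held with compound for 10 min at room temperature, then NADPH regeneration solution was added and the reaction ran 1 h at room temperature. Luciferin product was detected by luminescence after 20 min with detection reagent.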

[16] = target: Nuclear receptor subfamily 1 group I member 2 (Rattus norvegicus) (UniProt Q9R1A7); assay: Rat pregnane X receptor (rPXR) activation by small molecules, qHTS assay (AID 1346983); conditions: rPXR luciferase reporter cells, One-Glo luminescence, 24 h; max activation: stronger effect = higher value; further: nearly all actives have a fitted effect of over 20% in size
Outline: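 Luminescent readout (One-Glo luciferase, 30 min room temperature) followed 24 hr compound treatment at 37 C of rPXR cells plated 2,000 per well and preincubated 5hr; qHTS format with compounds delivered in DMSO.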

[17] = target: Progesterone receptor (Homo sapiens) (UniProt P06401); assay: qHTS assay to identify small molecule agonists of the progesterone receptor (PR) signaling pathway (AID 1346784; calls by dose curve; further: nearly all actives have a fitted effect of over 30% in size)
Outline: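 Beta-lactamase reporter read-out: after 16 hr compound treatment at 37C and a further 2 hr at room temperature with LiveBLAzer B/G FRET substrate, fluorescence was measured in PR-UAS-bla HEK 293T cells grown in 2% charcoal-stripped serum.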

[18] = target: Cytochrome P450 2C19 (Homo sapiens) (UniProt P33261); assay: Cytochrome P450 Family 2 Subfamily C Member 19 (CYP2C19) small molecule antagonists: luciferase reporter qHTS assay (AID 1671197); further: nearly all actives have a fitted effect of over 65% in size; further: potency means the concentration at half of the fitted maximal effect
Outline: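 Light output is proportional to CYP2C19 activity: proluciferin substrate is converted to luciferin, then detected by a luciferin detection reagent that also stops the 1 h, 37C NADPH-driven reaction. Ketoconazole serves as positive control.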

[19] = target: Nuclear receptor subfamily 1 group I member 2 (Homo sapiens) (UniProt O75469); assay: CYP3A4 induction through human pregnane X receptor (PXR) by small molecules, qHTS assay (AID 1346984); further: nearly all actives have a fitted effect of over 40% in size
Outline: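 DPX-2 cells (HepG2 co-transfected with PXR and CYP3A4 promoter-luciferase) treated with compounds 24 h at 37C; luciferin-IPA CYP3A4 substrate 3uM final added for 3 h, then One-Glo; luminescence read. qHTS format.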
On the % scale 0 is the no-effect control and ±100 the full control effect.

Sequence of Cytochrome P450 2C19 (Homo sapiens) (P33261 whole entry, looked up): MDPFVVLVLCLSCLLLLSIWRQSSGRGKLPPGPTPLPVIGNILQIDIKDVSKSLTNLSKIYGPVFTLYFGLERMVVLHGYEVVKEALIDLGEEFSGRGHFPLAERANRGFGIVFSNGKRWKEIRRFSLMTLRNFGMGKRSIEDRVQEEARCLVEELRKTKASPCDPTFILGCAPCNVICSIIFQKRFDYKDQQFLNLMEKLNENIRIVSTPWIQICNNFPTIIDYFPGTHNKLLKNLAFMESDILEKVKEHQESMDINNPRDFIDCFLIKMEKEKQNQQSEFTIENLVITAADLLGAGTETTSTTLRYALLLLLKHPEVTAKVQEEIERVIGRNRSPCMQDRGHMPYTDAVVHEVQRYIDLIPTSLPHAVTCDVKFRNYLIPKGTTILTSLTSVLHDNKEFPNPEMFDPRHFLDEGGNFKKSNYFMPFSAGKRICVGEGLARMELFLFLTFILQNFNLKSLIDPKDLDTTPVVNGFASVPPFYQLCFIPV
Sequence of Nuclear receptor subfamily 1 group I member 2 (Homo sapiens) (O75469 whole entry, looked up): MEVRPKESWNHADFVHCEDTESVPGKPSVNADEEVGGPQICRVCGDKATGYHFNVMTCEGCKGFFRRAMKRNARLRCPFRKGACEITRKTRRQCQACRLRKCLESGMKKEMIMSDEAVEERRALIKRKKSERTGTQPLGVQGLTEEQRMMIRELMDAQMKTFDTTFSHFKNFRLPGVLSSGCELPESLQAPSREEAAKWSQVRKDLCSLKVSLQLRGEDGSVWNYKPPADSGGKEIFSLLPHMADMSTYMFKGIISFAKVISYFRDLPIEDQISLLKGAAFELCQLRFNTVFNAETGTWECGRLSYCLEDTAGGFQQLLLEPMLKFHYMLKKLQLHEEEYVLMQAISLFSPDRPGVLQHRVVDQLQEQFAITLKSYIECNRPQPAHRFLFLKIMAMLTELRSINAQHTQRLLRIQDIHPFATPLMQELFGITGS
Sequence of Thyrotropin-releasing hormone receptor (Homo sapiens) (P34981 whole entry, looked up): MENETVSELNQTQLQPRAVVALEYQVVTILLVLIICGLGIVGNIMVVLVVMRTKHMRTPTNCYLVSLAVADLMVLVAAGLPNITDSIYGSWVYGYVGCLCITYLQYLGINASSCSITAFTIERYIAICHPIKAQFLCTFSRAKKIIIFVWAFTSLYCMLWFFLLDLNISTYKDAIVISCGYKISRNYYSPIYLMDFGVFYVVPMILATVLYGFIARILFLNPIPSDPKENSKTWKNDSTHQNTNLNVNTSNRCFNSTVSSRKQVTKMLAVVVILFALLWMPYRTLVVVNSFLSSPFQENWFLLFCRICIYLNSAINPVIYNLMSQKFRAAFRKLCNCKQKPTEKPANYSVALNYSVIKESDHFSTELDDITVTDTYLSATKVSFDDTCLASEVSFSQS
Sequence of Cytochrome P450 2D6 (Homo sapiens) (P10635 whole entry, looked up): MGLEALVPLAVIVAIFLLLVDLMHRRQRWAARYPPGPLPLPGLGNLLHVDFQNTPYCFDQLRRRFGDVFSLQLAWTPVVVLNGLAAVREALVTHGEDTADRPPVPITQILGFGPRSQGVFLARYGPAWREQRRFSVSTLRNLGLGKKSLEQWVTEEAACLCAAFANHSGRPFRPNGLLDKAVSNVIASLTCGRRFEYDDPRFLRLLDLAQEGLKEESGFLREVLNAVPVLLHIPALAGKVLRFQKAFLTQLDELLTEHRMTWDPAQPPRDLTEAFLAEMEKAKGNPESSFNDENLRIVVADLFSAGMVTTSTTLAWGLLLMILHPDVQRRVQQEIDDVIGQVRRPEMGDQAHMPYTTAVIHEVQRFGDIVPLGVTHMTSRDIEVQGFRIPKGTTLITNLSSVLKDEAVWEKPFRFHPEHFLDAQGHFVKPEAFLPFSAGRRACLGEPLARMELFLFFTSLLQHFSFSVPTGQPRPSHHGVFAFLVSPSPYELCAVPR
Sequence of Progesterone receptor (Homo sapiens) (P06401 whole entry, looked up): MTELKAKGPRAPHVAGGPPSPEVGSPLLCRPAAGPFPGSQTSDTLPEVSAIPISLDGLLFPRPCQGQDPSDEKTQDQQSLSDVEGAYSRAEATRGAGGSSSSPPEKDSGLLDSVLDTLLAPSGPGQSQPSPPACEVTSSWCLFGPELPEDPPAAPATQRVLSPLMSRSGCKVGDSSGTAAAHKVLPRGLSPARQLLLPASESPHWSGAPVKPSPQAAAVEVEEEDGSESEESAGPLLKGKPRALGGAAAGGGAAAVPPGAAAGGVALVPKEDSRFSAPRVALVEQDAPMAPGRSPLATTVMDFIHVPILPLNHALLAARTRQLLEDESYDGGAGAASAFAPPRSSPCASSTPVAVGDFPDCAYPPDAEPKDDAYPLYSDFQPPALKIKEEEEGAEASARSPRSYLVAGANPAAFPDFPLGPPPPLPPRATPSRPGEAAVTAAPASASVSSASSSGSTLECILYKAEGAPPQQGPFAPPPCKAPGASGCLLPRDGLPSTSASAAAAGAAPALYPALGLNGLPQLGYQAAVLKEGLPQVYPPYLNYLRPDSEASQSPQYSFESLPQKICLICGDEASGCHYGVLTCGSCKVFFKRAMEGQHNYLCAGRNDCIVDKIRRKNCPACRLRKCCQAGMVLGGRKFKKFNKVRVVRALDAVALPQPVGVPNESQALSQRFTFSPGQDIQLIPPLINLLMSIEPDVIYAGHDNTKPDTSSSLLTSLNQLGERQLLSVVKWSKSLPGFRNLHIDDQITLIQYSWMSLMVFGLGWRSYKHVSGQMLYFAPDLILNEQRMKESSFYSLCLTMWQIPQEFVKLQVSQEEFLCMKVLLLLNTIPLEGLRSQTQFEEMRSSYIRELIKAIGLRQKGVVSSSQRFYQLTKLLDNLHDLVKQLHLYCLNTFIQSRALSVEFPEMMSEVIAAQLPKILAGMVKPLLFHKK
Sequence of Nuclear receptor subfamily 1 group I member 2 (Rattus norvegicus) (Q9R1A7 whole entry, looked up): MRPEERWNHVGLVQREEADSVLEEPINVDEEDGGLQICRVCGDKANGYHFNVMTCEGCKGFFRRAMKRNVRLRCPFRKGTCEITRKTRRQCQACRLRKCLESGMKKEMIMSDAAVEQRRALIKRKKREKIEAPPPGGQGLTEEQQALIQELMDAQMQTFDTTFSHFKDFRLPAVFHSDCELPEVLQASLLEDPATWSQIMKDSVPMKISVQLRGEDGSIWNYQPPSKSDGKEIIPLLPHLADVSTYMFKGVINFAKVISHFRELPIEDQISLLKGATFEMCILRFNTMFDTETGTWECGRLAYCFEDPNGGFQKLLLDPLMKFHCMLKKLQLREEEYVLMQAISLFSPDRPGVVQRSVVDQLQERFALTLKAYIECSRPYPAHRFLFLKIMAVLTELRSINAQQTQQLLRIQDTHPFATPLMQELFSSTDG

C[C@H](CN1CCCC1)C(=O)c1ccc(C(F)(F)F)cc1
inactive: Potency [1] | Potency [2] | Potency [3] | outcome [4] | outcome [5] | outcome [6] | outcome [7] | outcome [8] | Potency [9] | Potency [10] | Potency [11] | Potency [12] | Potency [13]
active: Potency [14] 26.6 µM | Potency [15] 1.55 µM

CCc1c(C)[nH]c2c1C(=O)C(CN1CCOCC1)CC2 (stereo not given)
inactive: Potency [1] | Potency [2] | Potency [3] | outcome [4] | outcome [5] | outcome [6] | outcome [7] | outcome [8] | Potency [9] | Potency [10] | Potency [11] | Potency [12] | Potency [13] | max activation [16] -1.99%

CC1=C(C)C(=O)C(CCCCC#CCCCC#CCO)=C(C)C1=O
active: Potency [11] 29.8 µM | Potency [14] 26.6 µM | Potency [15] 15.5 µM | Potency [18] 11 µM
inactive: Potency [17] | outcome [4] | outcome [5] | outcome [6] | outcome [7] | outcome [8] | Potency [9] | Potency [10] | Potency [12] | Potency [13]

C=C[Si](OCC)(OCC)OCC
inactive: Potency [1] | Potency [2] | Potency [3] | outcome [4] | outcome [5] | outcome [6] | outcome [7] | outcome [8] | Potency [9] | Potency [10] | Potency [11] | Potency [12] | Potency [13]

CC(=O)Nc1cccc(N)c1
inactive: Potency [1] | Potency [2] | Potency [3] | outcome [4] | outcome [5] | outcome [6] | outcome [7] | outcome [8] | Potency [9] | Potency [10] | Potency [11] | Potency [12] | Potency [13] | Potency [14]
active: Potency [18] 57.2 µM

O=C(O)c1cccc(C(=O)O)c1C(=O)O
inactive: Potency [1] | Potency [2] | outcome [4] | outcome [5] | outcome [6] | outcome [7] | outcome [8] | Potency [9] | Potency [10] | Potency [11] | Potency [12] | Potency [13] | Potency [14]
active: Potency [3] 34.7 µM | Potency [15] 40.3 µM | Potency [18] 71.7 µM

O=C(O)CNc1ccccc1
inactive: Potency [1] | Potency [2] | Potency [3] | outcome [4] | outcome [5] | outcome [6] | outcome [7] | outcome [8] | Potency [9] | Potency [10] | Potency [14] | Potency [15] | Potency [18]

C/C(=C\C(C)CC(C)CC(C)C)C1CC(=O)OC1=O (stereo not given)
inactive: Potency [17] | outcome [5] | outcome [6] | outcome [7] | outcome [8] | Potency [9] | Potency [12] | Potency [14]
active: Potency [15] 35.6 µM

Cc1cc(SC2=C(O)C[C@@](CCc3ccc(N)cc3)(C(C)C)OC2=O)c(C(C)(C)C)cc1CO
active: Potency [14] 30.6 µM
inactive: Potency [1] | Potency [2] | Potency [3] | outcome [4] | outcome [5] | outcome [7] | outcome [8] | Potency [9] | Potency [10] | Potency [11] | Potency [13] | Potency [15]

Cc1cc(C)n(CO)n1
inactive: Potency [17] | Potency [3] | outcome [7] | outcome [8] | Potency [9] | Potency [10] | Potency [11] | Potency [12] | Potency [13] | Potency [14] | Potency [15] | Potency [18]

c1ccc(CN(Cc2ccccc2)Cc2ccccc2)cc1
active: Potency [14] 30.6 µM | Potency [15] 7.96 µM | Potency [18] 5.64 µM
inactive: Potency [17] | Potency [2] | Potency [3] | outcome [5] | outcome [6] | outcome [7] | outcome [8] | Potency [9] | Potency [10] | Potency [12] | Potency [13]

CC(C)=CCC/C(C)=C/C=N/O
active: Potency [14] 34.4 µM | Potency [15] 35.6 µM
inactive: Potency [17] | outcome [4] | outcome [5] | outcome [6] | outcome [7] | outcome [8] | Potency [9] | Potency [10] | Potency [11] | Potency [12] | Potency [13]

CC(C)CCCCCCCOC(=O)c1ccc(C(=O)OCCCCCCCC(C)C)c(C(=O)OCCCCCCCC(C)C)c1
active: Potency [3] 42.6 µM | Potency [14] 19 µM
inactive: Potency [17] | outcome [4] | outcome [5] | outcome [6] | Potency [10] | Potency [12] | Potency [13] | Potency [15] | Potency [18]

Clc1cccc(C(c2ccc3nc[nH]c3c2)n2ccnc2)c1 (stereo not given)
inactive: Potency [1] | Potency [2] | Potency [3] | outcome [5] | outcome [6] | outcome [7] | outcome [8] | Potency [9] | Potency [10] | Potency [11] | Potency [12] | Potency [13] | Potency [14] | Potency [19]
active: Potency [18] 2.75 µM

CCCCCCCCCCCC(=O)OCC
inactive: Potency [1] | Potency [2] | Potency [3] | outcome [4] | outcome [5] | outcome [6] | Potency [9] | Potency [10] | Potency [11] | Potency [12] | Potency [13] | Potency [14] | Potency [15] | Potency [18]

CC(C)(C)c1ccc(CCC=O)cc1
inactive: Potency [1] | Potency [2] | Potency [3] | outcome [4] | outcome [5] | outcome [6] | outcome [7] | outcome [8] | Potency [9] | Potency [10] | Potency [12] | Potency [13] | Potency [14] | Potency [15]

CC1(COc2ccc(CC3SC(=O)NC3=O)cc2)CCCCC1 (stereo not given)
inactive: Potency [17] | outcome [5] | outcome [6] | outcome [7] | outcome [8] | Potency [10] | Potency [12] | Potency [13] | max activation [16] 5.72% | Potency [15]
